Compound activity as filed in PubChem BioAssay.
SW480 rereplic = induces DNA re-replication in SW480 colon adenocarcinoma cells; Potency, µM (titrated, usually from 46.1 µM), for inactives: at the highest dose re-replication activation, hits mostly activators; SW480 DNA re-replication, Hoechst DNA content imaging, 48 h; AID 624297; 340,000 compounds, 1.8% hits; note: % of control where 0% means no effect; nearly all actives have a fitted effect of over 55% in size
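SW480 cells exposed to compounds for 48 hr at 37 C, 5% CO2, then Hoechst-stained 40 min. Nuclear DNA content imaged by fluorescence scanning (405 nm excitation, 500-530 nm emission); re-replication scored as increased high-intensity nuclei.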
p53 reactivation = re-activators of mutant p53; 320,000 compounds, 0.063% hits; Potency, µM (highest dose often 92.2 µM), for inactives: at the top dose activity change, positive = activation, hits mostly activators; H1299 p53-A138V BP100-luciferase reporter, luminescence, 24 h; note: % of control where 0% means no effect; nearly all actives have a fitted effect of over 45% in size
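H1299 (p53-null), stable ts p53-A138V + BP100-Luc; 1000 cells/well, Opti-MEM/10% FBS; cpd 4 pt, 1:5; 24 h, 37 deg C, 5% CO2; detection reagent 10 min RT; luminescence.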
ELG1 genotox = inducers of genotoxicity in HEK293T ELG1-luciferase cells; Potency, µM (doses to about 46 µM), for inactives: at the top dose activity change, positive = activation, usual class: activators; HEK293T ELG1-luciferase reporter, luminescence, 16 h; 330,000 compounds, 1.3% hits; AID 504466; note: % of control where 0% means no effect; nearly all actives have a fitted effect of over 60% in size
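Step 1: seed 2,000 HEK293T ELG1-luciferase cells per well. Step 2: add compound or DMSO, incubate 16 hr at 37 °C. Step 3: ONE-Glo, 30 min at room temperature, read luminescence.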
ELG1 DNA repair = blocks ELG1-dependent DNA repair in HEK293T cells; HEK293T ELG1-luciferase reporter, luminescence, 16 h; DNA damage induced by 5-fluorouridine; Potency, µM (doses to about 46.1 µM), without a hit: top-dose activity change, negative = inhibition, actives largely listed as inhibitors; 330,000 compounds, 2.3% hits; AID 504467; note: % is set by controls: 0 for no effect and ±100 for the full control effect; nearly all actives have a fitted effect of over 55% in size
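Step one: seed 2,000 cells per well. Step two: pin-transfer compound or DMSO alongside 5-fluorouridine. Step three: incubate 16 hr, 37 °C, 5% CO2. Step four: add ONE-Glo, wait 30 min, read luminescence.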
AT treatment = potential ataxia-telangiectasia treatment; F2112 A-T fibroblasts, KAP-1 phosphorylation AlphaLISA; neocarzinostatin DNA damage 30 min before lysis; Potency, µM (top dose mostly 57.5 µM), inactives show top-dose activation, actives largely listed as activators; 320,000 compounds, 0.19% hits; AID 485349; note: % of control where 0% means no effect; nearly all actives have a fitted effect of over 45% in size
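ATM-like activity read as KAP-1 phosphorylation via AlphaLISA donor/acceptor antibody pairs after lysis and 6 hr at 25C. Cells were ATM-null patient fibroblasts (F2112, hTERT), dosed 60 min, then exposed to the DSB inducer NCS for 30 min.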
MCF10A rerep = inducers of DNA re-replication in MCF 10A breast cells; MCF 10A DNA re-replication, Hoechst nuclear intensity, 48 h; Potency, µM (highest dose often 46.1 µM), for the others: top-dose activity, positive = re-replication, most hits filed as activators; 350,000 compounds, 2.9% hits; AID 624296; note: % of control where 0% means no effect; nearly all actives have a fitted effect of over 50% in size
Starred values were filed as active, the others as inactive; ! = not active in a repeat; [ ] = another dose, or the depositor's remark. In the library only some 7.1% were active in any assay of this set; here they are far more common. Calls come from the whole dose curve; as a rule, active = well fitted curve in the direction sought with a large enough effect; inconclusive = small, poorly fitted or top-dose-only effect, or another doubt; inactive = no such curve, though single readings can be large; an effect the other way counts as inactive or inconclusive. Potency is the fitted concentration of half-maximal effect.

What do the screens show for `ClCCN(CCCl)c1ccc(C2=NCCc3ccccc32)cc1`?
SW480 rereplic: 6.1%; MCF10A rerep: inconclusive

What do the screens show for `CCN(CC)C(=O)/C(Cl)=C(\C)OP(=O)(OC)OC`?
SW480 rereplic: 1.4%; MCF10A rerep: 5.5%

How did CC(=NCCc1c[nH]c2ccccc12)c1c(O)n(Cc2ccccc2)c(=O)[nH]c1=O do in these assays?
SW480 rereplic: 14.6µM*; p53 reactivation: -3.4%; ELG1 genotox: -13.7%; ELG1 DNA repair: inconclusive; AT treatment: 31.6µM*; MCF10A rerep: inconclusive

What do the screens show for `C[C@H]1CN([C@@H](C)CO)C(=O)c2cc(NC(=O)Nc3cccc4ccccc34)ccc2O[C@@H]1CN(C)Cc1ccc(-c2ccccc2)cc1`?
SW480 rereplic: 57.3%; p53 reactivation: 5.7%; ELG1 genotox: 0.5%; ELG1 DNA repair: 6.0%; AT treatment: -3.1%; MCF10A rerep: -28.4%

What do the screens show for `O=c1c2ccccc2nc(/C=C/c2ccc3c(c2)OCO3)n1-c1cccc(O)c1`?
p53 reactivation: -5.2%; ELG1 genotox: -6.0%; ELG1 DNA repair: 16.4µM*; AT treatment: -2.9%; MCF10A rerep: inconclusive

How did CCC(C)NC(=O)CCC(=O)OC1O[C@H]2OC3(C)CC[C@H]4[C@H](C)CCC(C1C)C24OO3 (stereo partly specified) do in these assays?
SW480 rereplic: 18.4µM*; p53 reactivation: 0.7%; ELG1 genotox: -7.6%; ELG1 DNA repair: inconclusive; AT treatment: -2.8%; MCF10A rerep: inconclusive

What do the screens show for `CC(=O)O[C@@]12CO[C@@H]1C[C@H](O)[C@@]1(C)C(=O)[C@H](O)C3=C(C)[C@@H](O)C[C@@](O)([C@@H](OC(=O)c4ccccc4)C12)C3(C)C` (stereo partly specified)?
SW480 rereplic: inconclusive; p53 reactivation: 2.7%; ELG1 genotox: -2.7%; ELG1 DNA repair: -27.2%; AT treatment: -9.1%; MCF10A rerep: inconclusive

How did CC12CCC3c4ccc(OC(=O)N(CCCl)CCCl)cc4CCC3C1CCC2O (stereo unspecified) do in these assays?
SW480 rereplic: inconclusive; MCF10A rerep: 20.6µM*

What do the screens show for `O=C(NN=Cc1ccc(N(CCCl)CCCl)cc1)C(=O)c1c[nH]c2ccccc12`?
SW480 rereplic: inconclusive; MCF10A rerep: 16.4µM*

How did CCN(CC)c1ccc(/C=C/[N+](=O)[O-])cc1 do in these assays?
SW480 rereplic: inconclusive; p53 reactivation: -9.7%; ELG1 genotox: inconclusive; ELG1 DNA repair: inconclusive; AT treatment: 28.6%; MCF10A rerep: inconclusive

Results for O=C1CN=C(c2ccccc2)c2c(sc3c2CCCC3)N1 ?
SW480 rereplic: -70.4%; p53 reactivation: -1.6%; ELG1 genotox: -3.1%; ELG1 DNA repair: -17.2%; AT treatment: 2.6%; MCF10A rerep: inconclusive

How did CCN1C(=O)C(=C/C=C/c2ccco2)C(=O)N(CC)C1=S do in these assays?
SW480 rereplic: 5.0%; p53 reactivation: -3.0%; ELG1 genotox: 15.9%; ELG1 DNA repair: inconclusive; AT treatment: 2.4%; MCF10A rerep: 0.0%

Results for CCOC(=O)C1=C(NC(=S)NC(=O)c2ccccc2)c2ccccc2CC12CCCC2 ?
SW480 rereplic: inconclusive; p53 reactivation: 0.6%; ELG1 genotox: -8.9%; ELG1 DNA repair: inconclusive; AT treatment: 6.9%; MCF10A rerep: 11.6µM*

What do the screens show for `FC(F)(F)c1ccccc1CNCCc1c[nH]c2ccccc12`?
SW480 rereplic: inconclusive; p53 reactivation: -2.0%; ELG1 genotox: -5.2%; ELG1 DNA repair: -29.7%; AT treatment: -6.7%; MCF10A rerep: 10.3µM*

How did S=C(S)N1CCCC1 do in these assays?
SW480 rereplic: 3.0%; p53 reactivation: -4.3%; ELG1 genotox: -2.5%; ELG1 DNA repair: 16.7%; AT treatment: 1.9%; MCF10A rerep: inconclusive

Results for CC(C)(N)Cc1ccc(Cl)cc1 ?
SW480 rereplic: -6.1%; MCF10A rerep: -0.8%

How did Nc1cc(Cl)c2nonc2c1[N+](=O)[O-] do in these assays?
SW480 rereplic: inconclusive; p53 reactivation: -63.4%; ELG1 genotox: -16.2%; ELG1 DNA repair: inconclusive; AT treatment: -0.9%; MCF10A rerep: 3.26µM*

Results for CN[C@@H](C)[C@H]1CC[C@@H](N)[C@@H](O[C@@H]2[C@@H](O)[C@@H](O[C@H]3OC[C@@](C)(O)[C@@H](NC)[C@@H]3O)[C@H](N)C[C@@H]2N)O1 (tested in a mixture with another compound) ?
SW480 rereplic: -0.8%[20.6 µM]; MCF10A rerep: -8.2%[20.6 µM]

What do the screens show for `CC12CCC3C(CC=C4CC(O)CCC43C)C1C/C(=C\c1ccccc1F)C2=O` (stereo unspecified)?
SW480 rereplic: 7.6%; p53 reactivation: 0.9%; ELG1 genotox: -1.7%; ELG1 DNA repair: -17.6%; AT treatment: 23.5%; MCF10A rerep: 6.51µM*

Results for CCCC(C)(COC(N)=O)COC(=O)NC1CC1 (stereo unspecified) ?
SW480 rereplic: -1.4%; MCF10A rerep: -5.5%

How did Cc1cc(=O)oc2c1c(C)nn2-c1nn[nH]n1 do in these assays?
SW480 rereplic: inconclusive; p53 reactivation: -7.8%; ELG1 genotox: -1.9%; ELG1 DNA repair: -9.3%; AT treatment: -6.9%; MCF10A rerep: inconclusive

Results for COCCOC(=O)c1c(C)n(C)c2ccc(OC(=O)N(C)C)cc12 ?
SW480 rereplic: -12.8%; p53 reactivation: 0.9%; ELG1 genotox: -8.1%; ELG1 DNA repair: -5.6%; AT treatment: -2.7%; MCF10A rerep: -11.6%

What do the screens show for `CNC(C)C(O)c1ccc(O)cc1` (stereo unspecified)?
SW480 rereplic: 0.4%; MCF10A rerep: 6.9%

Results for CCN(CC)C(=O)c1ccc(NC(=O)c2cn(-c3ccccc3)nc2-c2ccc(OC)cc2)cc1 ?
SW480 rereplic: -3.3%; p53 reactivation: -5.7%; ELG1 genotox: -8.6%; ELG1 DNA repair: 13µM*; AT treatment: 8.2%; MCF10A rerep: 2.2%

How did CN(CC(=O)Nc1ccc(N2CCOCC2)cc1)CC(=O)Nc1cccc(C#N)c1 do in these assays?
SW480 rereplic: inconclusive; p53 reactivation: -5.4%; ELG1 genotox: 0.1%; ELG1 DNA repair: -0.7%; AT treatment: 2.7%; MCF10A rerep: 15.6%
